# Assay results: PubChem BioAssay AID1508601 (ICCB-Longwood Screening Facility, Harvard Medical School, 2020)
# Screen size: about 5,700 compounds; about 85 (1%) were called active. Rule as the data show it: active = p53-positive nuclei above about 36% (passing the limit was not always enough); inactive = the rest. The entries come from a sample that favours actives as a whole.
# How the values were obtained:
# [1] = p53 stabilisation in HPV-positive human cells, imaging, p53-positive nuclei imaging, 24 h, 48 h (AID 1508601); details: 24/48 h
# [2] = molecular target: Cellular tumor antigen p53 (Homo sapiens) (UniProt P04637); experiment: as above; details: 24/48 h, stronger effect = higher value
# Sequence of Cellular tumor antigen p53 (Homo sapiens) (P04637 whole entry, looked up): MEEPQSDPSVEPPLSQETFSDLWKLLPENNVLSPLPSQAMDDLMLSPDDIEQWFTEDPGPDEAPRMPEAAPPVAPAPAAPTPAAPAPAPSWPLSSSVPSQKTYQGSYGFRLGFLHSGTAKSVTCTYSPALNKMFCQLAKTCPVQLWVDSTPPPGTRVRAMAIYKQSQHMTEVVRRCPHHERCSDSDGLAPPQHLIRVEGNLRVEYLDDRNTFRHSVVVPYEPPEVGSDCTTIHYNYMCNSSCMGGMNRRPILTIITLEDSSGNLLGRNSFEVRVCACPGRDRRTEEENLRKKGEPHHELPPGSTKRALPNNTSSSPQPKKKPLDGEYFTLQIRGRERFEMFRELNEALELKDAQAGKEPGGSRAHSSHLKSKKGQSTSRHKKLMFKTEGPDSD
# [3] = measured here: cell number at 24 h, concentration not given here
# [4] = measured here: cell number at 48 h, concentration not given here
# [5] = measured here: p53 positive nuclei at 24 h, concentration not given here
compound,measurement,setting,value
CCCCC/C=C/C=C1/C=CC(=O)[C@@H]1C/C=C\CCCC(=O)O,"nuclei count, normalised",[1]; [3],106%
same,"nuclei count, normalised",[1]; [4],102%
same,"p53-positive nuclei, normalised",[2]; concentration not given here,0.0559% (inactive)
same,"p53-positive nuclei, normalised",[2]; [5],0.0826%
O=C(O)CCC/C=C\C[C@@H]1[C@@H](/C=C/[C@@H](O)COc2ccccc2)[C@H](O)C[C@@H]1O,"nuclei count, normalised",[1]; [3],96%
same,"nuclei count, normalised",[1]; [4],102%
same,"p53-positive nuclei, normalised",[2]; concentration not given here,-0.0602% (inactive)
same,"p53-positive nuclei, normalised",[2]; [5],-0.00687%
CC(=O)Nc1ccc(S(=O)(=O)Nc2ccc([N+](=O)[O-])cc2)cc1,"nuclei count, normalised",[1]; [3],87.2%
same,"nuclei count, normalised",[1]; [4],92.6%
same,"p53-positive nuclei, normalised",[2]; concentration not given here,-0.0672% (inactive)
same,"p53-positive nuclei, normalised",[2]; [5],0.0938%
COC(=O)C#Cc1ccc([N+](=O)[O-])cc1,"nuclei count, normalised","[1]; measured here: cell number at 24 h, Library stock concentration: 500 nM",110%
same,"nuclei count, normalised","[1]; measured here: cell number at 24 h, Library stock concentration: 1.5 uM",114%
same,"nuclei count, normalised","[1]; measured here: cell number at 24 h, Library stock concentration: 4.6 uM",106%
same,"nuclei count, normalised","[1]; measured here: cell number at 24 h, Library stock concentration: 13.7 uM",116%
same,"nuclei count, normalised","[1]; measured here: cell number at 24 h, Library stock concentration: 41 uM",110%
same,"nuclei count, normalised","[1]; measured here: cell number at 24 h, Library stock concentration: 123 uM",103%
same,"nuclei count, normalised","[1]; measured here: cell number at 24 h, Library stock concentration: 370 uM",118%
same,"nuclei count, normalised","[1]; measured here: cell number at 24 h, Library stock concentration: 1.111 mM",107%
same,"nuclei count, normalised","[1]; measured here: cell number at 24 h, Library stock concentration: 3.333 mM",74.6%
same,"nuclei count, normalised","[1]; measured here: cell number at 24 h, Library stock concentration: 10 mM",49.2%
same,"nuclei count, normalised","[1]; measured here: cell number at 48 h, Library stock concentration: 500 nM",111%
same,"nuclei count, normalised","[1]; measured here: cell number at 48 h, Library stock concentration: 1.5 uM",112%
same,"nuclei count, normalised","[1]; measured here: cell number at 48 h, Library stock concentration: 4.6 uM",112%
same,"nuclei count, normalised","[1]; measured here: cell number at 48 h, Library stock concentration: 13.7 uM",112%
same,"nuclei count, normalised","[1]; measured here: cell number at 48 h, Library stock concentration: 41 uM",114%
same,"nuclei count, normalised","[1]; measured here: cell number at 48 h, Library stock concentration: 123 uM",106%
same,"nuclei count, normalised","[1]; measured here: cell number at 48 h, Library stock concentration: 370 uM",117%
same,"nuclei count, normalised","[1]; measured here: cell number at 48 h, Library stock concentration: 1.111 mM",108%
same,"nuclei count, normalised","[1]; measured here: cell number at 48 h, Library stock concentration: 3.333 mM",69.9%
same,"nuclei count, normalised","[1]; measured here: cell number at 48 h, Library stock concentration: 10 mM",32.5%
same,"p53-positive nuclei, normalised",[2]; Library stock concentration: 500 nM,-0.248% (inactive)
same,"p53-positive nuclei, normalised",[2]; Library stock concentration: 1.5 uM,0.113% (inactive)
same,"p53-positive nuclei, normalised",[2]; Library stock concentration: 4.6 uM,-0.0386% (inactive)
same,"p53-positive nuclei, normalised",[2]; Library stock concentration: 13.7 uM,0.351% (inactive)
same,"p53-positive nuclei, normalised",[2]; Library stock concentration: 41 uM,-0.0492% (inactive)
same,"p53-positive nuclei, normalised",[2]; Library stock concentration: 123 uM,0.00469% (inactive)
same,"p53-positive nuclei, normalised",[2]; Library stock concentration: 370 uM,0.132% (inactive)
same,"p53-positive nuclei, normalised",[2]; Library stock concentration: 1.111 mM,-0.122% (inactive)
same,"p53-positive nuclei, normalised",[2]; Library stock concentration: 3.333 mM,0.307% (inactive)
same,"p53-positive nuclei, normalised",[2]; Library stock concentration: 10 mM,69.2% (active)
same,"p53-positive nuclei, normalised","[2]; measured here: p53 positive nuclei at 24 h, Library stock concentration: 500 nM",-0.0875%
same,"p53-positive nuclei, normalised","[2]; measured here: p53 positive nuclei at 24 h, Library stock concentration: 1.5 uM",-0.0262%
same,"p53-positive nuclei, normalised","[2]; measured here: p53 positive nuclei at 24 h, Library stock concentration: 4.6 uM",-0.0872%
same,"p53-positive nuclei, normalised","[2]; measured here: p53 positive nuclei at 24 h, Library stock concentration: 13.7 uM",0.099%
same,"p53-positive nuclei, normalised","[2]; measured here: p53 positive nuclei at 24 h, Library stock concentration: 41 uM",0.0546%
same,"p53-positive nuclei, normalised","[2]; measured here: p53 positive nuclei at 24 h, Library stock concentration: 123 uM",-0.148%
same,"p53-positive nuclei, normalised","[2]; measured here: p53 positive nuclei at 24 h, Library stock concentration: 370 uM",-0.0792%
same,"p53-positive nuclei, normalised","[2]; measured here: p53 positive nuclei at 24 h, Library stock concentration: 1.111 mM",-0.148%
same,"p53-positive nuclei, normalised","[2]; measured here: p53 positive nuclei at 24 h, Library stock concentration: 3.333 mM",0.591%
same,"p53-positive nuclei, normalised","[2]; measured here: p53 positive nuclei at 24 h, Library stock concentration: 10 mM",73.8%
O=C(N[C@@H](CO)[C@H](O)c1ccc([N+](=O)[O-])cc1)C(Cl)Cl,"nuclei count, normalised",[1]; [3],109%
same,"nuclei count, normalised",[1]; [4],107%
same,"p53-positive nuclei, normalised",[2]; concentration not given here,-0.175% (inactive)
same,"p53-positive nuclei, normalised",[2]; [5],-0.247%
